# In ChEMBL document CHEMBL1961873, “Compounds: GSK PKIS; Assays: Nanosyn kinase panel” (2012):
# What was measured:
# [1] = target: Tyrosine-protein kinase receptor UFO (Homo sapiens) (UniProt P30530); settings: at 1 µM
# [2] = target: Tyrosine-protein kinase Blk (Homo sapiens) (UniProt P51451); settings: at 0.1 µM
# [3] = target: Tyrosine-protein kinase Blk (Homo sapiens) (UniProt P51451); settings: at 1 µM
# [4] = target: T1, Cytoplasmic tyrosine-protein kinase BMX (Homo sapiens) (UniProt P51813); settings: at 0.1 µM
# T1 sequence (whole entry): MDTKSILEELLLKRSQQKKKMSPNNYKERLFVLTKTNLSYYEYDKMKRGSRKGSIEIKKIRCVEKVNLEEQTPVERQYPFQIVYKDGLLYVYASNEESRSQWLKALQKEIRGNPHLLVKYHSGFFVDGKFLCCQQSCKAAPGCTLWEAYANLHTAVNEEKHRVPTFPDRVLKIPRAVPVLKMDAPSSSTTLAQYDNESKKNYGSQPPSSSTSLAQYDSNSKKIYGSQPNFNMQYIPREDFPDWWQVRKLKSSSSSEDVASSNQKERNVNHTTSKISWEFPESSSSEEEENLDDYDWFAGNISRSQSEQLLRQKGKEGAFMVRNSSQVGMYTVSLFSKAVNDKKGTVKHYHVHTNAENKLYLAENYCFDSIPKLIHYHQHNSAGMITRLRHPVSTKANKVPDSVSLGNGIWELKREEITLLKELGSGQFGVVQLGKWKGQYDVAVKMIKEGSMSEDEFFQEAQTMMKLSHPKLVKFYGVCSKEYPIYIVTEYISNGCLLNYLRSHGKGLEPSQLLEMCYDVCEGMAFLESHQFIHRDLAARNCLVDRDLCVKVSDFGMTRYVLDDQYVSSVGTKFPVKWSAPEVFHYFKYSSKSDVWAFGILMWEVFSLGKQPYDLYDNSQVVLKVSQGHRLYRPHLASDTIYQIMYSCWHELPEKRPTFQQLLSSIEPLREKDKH
# [5] = target: T1, Cytoplasmic tyrosine-protein kinase BMX (Homo sapiens); settings: at 1 µM
# [6] = target: Protein-tyrosine kinase 6 (Homo sapiens) (UniProt Q13882); settings: at 0.1 µM
# [7] = target: Protein-tyrosine kinase 6 (Homo sapiens) (UniProt Q13882); settings: at 1 µM
# [8] = target: Tyrosine-protein kinase BTK (Homo sapiens) (UniProt Q06187); settings: at 0.1 µM
# Sequence of Tyrosine-protein kinase BTK (Homo sapiens) (Q06187 whole entry): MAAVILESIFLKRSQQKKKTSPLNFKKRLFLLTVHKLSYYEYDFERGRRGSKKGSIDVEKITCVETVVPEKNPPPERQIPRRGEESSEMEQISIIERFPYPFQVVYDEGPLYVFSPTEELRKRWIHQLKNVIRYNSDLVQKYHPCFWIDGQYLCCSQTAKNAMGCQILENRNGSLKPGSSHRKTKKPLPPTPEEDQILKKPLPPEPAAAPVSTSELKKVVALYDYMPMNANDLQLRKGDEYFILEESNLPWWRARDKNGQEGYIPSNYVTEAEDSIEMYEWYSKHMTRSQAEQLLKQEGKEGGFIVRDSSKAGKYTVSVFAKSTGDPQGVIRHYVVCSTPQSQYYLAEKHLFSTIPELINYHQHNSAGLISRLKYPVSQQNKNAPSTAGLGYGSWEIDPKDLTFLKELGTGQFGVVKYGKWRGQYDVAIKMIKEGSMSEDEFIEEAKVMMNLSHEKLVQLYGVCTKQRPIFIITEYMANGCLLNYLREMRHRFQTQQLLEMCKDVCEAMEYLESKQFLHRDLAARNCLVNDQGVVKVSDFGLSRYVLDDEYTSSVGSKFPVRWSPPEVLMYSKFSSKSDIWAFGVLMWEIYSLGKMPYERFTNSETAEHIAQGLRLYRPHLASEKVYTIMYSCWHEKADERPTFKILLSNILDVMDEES
# [9] = target: Tyrosine-protein kinase BTK (Homo sapiens) (UniProt Q06187); settings: at 1 µM
# [10] = target: Tyrosine-protein kinase CSK (Homo sapiens) (UniProt P41240); settings: at 0.1 µM
# Sequence of Tyrosine-protein kinase CSK (Homo sapiens) (P41240 2-450 limits assumed): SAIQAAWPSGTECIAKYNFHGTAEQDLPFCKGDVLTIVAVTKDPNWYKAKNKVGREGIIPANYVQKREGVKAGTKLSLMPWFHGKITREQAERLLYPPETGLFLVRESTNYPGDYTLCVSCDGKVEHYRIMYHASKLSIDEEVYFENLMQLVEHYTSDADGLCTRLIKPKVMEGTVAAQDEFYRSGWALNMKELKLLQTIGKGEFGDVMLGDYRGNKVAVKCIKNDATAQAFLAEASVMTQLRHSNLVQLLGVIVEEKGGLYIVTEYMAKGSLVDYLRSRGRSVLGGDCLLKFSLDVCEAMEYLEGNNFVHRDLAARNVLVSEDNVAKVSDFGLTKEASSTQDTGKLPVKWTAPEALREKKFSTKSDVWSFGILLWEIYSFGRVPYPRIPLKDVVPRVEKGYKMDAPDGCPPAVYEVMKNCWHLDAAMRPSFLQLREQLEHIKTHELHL
# [11] = target: Tyrosine-protein kinase CSK (Homo sapiens) (UniProt P41240); settings: at 1 µM
# [12] = target: T2, Discoidin domain-containing receptor 2 (Homo sapiens) (UniProt Q16832); settings: at 0.1 µM
# T2 sequence (whole entry): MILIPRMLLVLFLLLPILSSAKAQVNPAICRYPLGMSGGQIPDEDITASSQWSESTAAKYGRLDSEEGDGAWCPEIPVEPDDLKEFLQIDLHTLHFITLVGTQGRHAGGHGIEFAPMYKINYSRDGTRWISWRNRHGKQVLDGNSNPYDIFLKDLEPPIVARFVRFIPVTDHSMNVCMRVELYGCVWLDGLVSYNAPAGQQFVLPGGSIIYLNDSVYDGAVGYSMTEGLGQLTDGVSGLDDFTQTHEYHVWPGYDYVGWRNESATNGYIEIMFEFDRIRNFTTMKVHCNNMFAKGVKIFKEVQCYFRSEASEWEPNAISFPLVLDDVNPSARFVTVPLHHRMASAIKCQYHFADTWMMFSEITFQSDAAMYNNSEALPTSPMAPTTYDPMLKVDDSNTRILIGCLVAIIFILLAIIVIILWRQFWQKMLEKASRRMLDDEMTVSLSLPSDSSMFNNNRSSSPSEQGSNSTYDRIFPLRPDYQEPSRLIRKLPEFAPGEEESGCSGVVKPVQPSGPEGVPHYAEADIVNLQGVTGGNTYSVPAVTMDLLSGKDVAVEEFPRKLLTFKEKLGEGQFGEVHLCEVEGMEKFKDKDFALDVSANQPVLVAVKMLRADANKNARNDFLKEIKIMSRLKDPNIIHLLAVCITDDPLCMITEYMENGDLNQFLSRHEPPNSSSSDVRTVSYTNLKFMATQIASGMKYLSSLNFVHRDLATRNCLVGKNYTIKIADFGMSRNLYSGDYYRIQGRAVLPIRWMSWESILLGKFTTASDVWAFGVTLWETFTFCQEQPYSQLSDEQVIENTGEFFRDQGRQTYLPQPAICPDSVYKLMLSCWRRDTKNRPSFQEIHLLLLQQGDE
# [13] = target: T2, Discoidin domain-containing receptor 2 (Homo sapiens); settings: at 1 µM
# [14] = target: Epidermal growth factor receptor (Homo sapiens) (UniProt P00533); settings: at 0.1 µM
# Sequence of Epidermal growth factor receptor (Homo sapiens) (P00533 whole entry): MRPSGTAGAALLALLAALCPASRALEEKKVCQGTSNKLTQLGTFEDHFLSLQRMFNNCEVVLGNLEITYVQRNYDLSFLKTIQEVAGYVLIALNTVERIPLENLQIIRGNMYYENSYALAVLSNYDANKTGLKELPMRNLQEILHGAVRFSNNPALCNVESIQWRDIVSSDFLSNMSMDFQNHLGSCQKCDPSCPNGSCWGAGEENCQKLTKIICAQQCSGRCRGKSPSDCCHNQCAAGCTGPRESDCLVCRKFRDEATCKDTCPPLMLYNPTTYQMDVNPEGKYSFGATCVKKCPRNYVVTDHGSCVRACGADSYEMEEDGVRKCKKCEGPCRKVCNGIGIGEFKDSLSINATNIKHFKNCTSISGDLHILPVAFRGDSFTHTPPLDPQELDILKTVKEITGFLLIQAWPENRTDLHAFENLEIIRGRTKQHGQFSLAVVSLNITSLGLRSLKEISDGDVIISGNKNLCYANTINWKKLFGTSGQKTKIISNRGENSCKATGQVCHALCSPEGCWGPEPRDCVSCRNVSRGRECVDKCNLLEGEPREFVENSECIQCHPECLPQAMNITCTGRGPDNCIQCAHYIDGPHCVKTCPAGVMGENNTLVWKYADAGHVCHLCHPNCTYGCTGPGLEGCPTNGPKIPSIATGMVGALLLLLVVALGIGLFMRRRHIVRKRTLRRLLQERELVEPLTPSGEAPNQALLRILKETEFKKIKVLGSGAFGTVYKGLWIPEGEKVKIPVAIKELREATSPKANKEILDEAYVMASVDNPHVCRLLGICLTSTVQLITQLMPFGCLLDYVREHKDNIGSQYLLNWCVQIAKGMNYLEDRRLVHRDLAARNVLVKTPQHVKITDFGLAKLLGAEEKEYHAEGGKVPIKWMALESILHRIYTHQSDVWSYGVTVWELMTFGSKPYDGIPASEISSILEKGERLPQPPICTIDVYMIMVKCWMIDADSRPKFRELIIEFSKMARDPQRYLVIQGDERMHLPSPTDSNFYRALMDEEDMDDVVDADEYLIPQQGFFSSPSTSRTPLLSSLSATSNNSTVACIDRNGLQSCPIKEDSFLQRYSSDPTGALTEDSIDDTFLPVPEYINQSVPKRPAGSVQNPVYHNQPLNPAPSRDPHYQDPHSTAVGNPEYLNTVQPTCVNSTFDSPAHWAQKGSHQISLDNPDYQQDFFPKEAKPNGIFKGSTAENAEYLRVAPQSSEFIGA
# [15] = target: Epidermal growth factor receptor (Homo sapiens) (UniProt P00533); settings: at 1 µM
# [16] = tested on: Epidermal growth factor receptor (Homo sapiens), P00533 [L858R]; settings: at 0.1 µM
# [17] = tested on: Epidermal growth factor receptor (Homo sapiens), P00533 [L858R]; settings: at 1 µM
# [18] = tested on: Epidermal growth factor receptor (Homo sapiens), P00533 [L861Q]; settings: at 0.1 µM
# [19] = tested on: Epidermal growth factor receptor (Homo sapiens), P00533 [L861Q]; settings: at 1 µM
# [20] = tested on: Epidermal growth factor receptor (Homo sapiens), P00533 [T790M]; settings: at 0.1 µM
# Sequence of Epidermal growth factor receptor (Homo sapiens), P00533 [T790M] (P00533 whole entry T790M): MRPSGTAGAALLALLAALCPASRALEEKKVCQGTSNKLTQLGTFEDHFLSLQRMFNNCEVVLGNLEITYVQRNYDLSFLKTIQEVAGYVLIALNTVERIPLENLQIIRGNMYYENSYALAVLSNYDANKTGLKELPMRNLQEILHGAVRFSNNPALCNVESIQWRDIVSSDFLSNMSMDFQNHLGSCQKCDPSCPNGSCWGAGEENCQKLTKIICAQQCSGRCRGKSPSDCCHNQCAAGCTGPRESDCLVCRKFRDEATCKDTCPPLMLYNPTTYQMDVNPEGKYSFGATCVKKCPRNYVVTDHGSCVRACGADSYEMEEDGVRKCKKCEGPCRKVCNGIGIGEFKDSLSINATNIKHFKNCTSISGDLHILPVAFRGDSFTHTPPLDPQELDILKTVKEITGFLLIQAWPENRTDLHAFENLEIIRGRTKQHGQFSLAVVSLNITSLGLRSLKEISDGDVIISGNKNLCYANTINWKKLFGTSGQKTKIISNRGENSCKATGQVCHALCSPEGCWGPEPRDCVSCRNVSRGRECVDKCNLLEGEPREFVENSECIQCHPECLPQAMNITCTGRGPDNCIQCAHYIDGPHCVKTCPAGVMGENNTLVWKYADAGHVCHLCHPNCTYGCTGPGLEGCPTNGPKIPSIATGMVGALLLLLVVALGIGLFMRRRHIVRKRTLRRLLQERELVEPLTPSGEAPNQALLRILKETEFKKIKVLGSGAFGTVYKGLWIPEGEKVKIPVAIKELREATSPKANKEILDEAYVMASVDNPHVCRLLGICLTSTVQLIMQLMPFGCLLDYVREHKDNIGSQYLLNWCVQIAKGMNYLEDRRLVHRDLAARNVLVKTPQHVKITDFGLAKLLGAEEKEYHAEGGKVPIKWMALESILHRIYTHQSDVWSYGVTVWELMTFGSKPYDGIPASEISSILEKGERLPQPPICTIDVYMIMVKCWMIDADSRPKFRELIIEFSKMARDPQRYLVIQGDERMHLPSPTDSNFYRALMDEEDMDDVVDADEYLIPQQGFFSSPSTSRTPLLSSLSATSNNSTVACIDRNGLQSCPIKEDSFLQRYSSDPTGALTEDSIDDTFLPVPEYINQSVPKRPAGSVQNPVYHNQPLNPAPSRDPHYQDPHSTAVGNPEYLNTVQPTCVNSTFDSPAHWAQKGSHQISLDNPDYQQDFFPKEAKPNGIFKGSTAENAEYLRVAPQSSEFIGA
# Sequence of Tyrosine-protein kinase receptor UFO (Homo sapiens) (P30530 whole entry): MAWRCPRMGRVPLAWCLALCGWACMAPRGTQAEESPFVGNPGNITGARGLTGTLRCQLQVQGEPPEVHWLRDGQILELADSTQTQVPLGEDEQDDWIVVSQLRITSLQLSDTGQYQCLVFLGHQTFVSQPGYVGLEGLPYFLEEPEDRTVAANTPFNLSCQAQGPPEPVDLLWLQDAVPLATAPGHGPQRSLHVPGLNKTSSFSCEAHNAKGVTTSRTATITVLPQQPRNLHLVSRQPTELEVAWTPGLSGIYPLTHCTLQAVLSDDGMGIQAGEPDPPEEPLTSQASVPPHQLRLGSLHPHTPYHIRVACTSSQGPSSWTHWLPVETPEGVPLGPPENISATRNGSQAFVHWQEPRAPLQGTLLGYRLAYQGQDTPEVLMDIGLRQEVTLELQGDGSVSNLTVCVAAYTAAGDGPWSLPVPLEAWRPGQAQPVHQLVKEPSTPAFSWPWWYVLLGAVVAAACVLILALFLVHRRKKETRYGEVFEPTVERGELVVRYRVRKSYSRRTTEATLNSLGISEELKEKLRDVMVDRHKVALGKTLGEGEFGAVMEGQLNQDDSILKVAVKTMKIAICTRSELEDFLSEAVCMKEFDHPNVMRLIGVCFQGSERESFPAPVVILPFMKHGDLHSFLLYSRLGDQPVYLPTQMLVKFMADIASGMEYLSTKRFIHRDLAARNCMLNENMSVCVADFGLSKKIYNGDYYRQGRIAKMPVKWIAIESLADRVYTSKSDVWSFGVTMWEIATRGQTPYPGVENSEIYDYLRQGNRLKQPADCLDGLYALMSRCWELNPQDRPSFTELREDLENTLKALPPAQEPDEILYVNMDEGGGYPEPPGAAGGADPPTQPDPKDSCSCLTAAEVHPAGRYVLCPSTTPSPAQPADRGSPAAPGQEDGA
# Sequence of Tyrosine-protein kinase Blk (Homo sapiens) (P51451 2-505 limits assumed): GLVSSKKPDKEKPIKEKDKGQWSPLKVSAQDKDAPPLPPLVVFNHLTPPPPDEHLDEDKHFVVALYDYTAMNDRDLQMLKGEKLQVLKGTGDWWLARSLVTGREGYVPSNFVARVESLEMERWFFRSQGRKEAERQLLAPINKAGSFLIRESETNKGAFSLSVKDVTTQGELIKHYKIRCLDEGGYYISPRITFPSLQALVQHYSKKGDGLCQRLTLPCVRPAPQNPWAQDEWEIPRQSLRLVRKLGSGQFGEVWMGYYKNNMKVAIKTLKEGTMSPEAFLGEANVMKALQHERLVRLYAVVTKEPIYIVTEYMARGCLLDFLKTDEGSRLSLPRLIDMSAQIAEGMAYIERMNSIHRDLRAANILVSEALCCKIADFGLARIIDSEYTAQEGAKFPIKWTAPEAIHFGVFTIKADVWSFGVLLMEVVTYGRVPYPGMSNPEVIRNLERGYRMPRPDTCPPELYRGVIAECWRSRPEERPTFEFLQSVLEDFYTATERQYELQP
SMILES,inhibition [1] [%],inhibition [2] [%],inhibition [3] [%],inhibition [4] [%],inhibition [5] [%],inhibition [6] [%],inhibition [7] [%],inhibition [8] [%],inhibition [9] [%],inhibition [10] [%],inhibition [11] [%],inhibition [12] [%],inhibition [13] [%],inhibition [14] [%],inhibition [15] [%],inhibition [16] [%],inhibition [17] [%],inhibition [18] [%],inhibition [19] [%],inhibition [20] [%]
NS(=O)(=O)c1ccc(N/N=C2\C(=O)Nc3cccc(CCc4ccncc4)c32)cc1,0.32,4.33,10.4,3.67,4.79,-0.69,-1.07,0.17,0.16,1.04,0.36,1.26,1.42,4.28,6.81,-0.53,3.04,-0.31,0.15,0.27
O=C(Nc1n[nH]c2nnc(-c3cccnc3)cc12)C1CC1,1.65,0.58,2.68,-0.2,0.81,-0.91,-0.57,0.26,-0.1,-1.49,-1.56,-0.82,-1,0.34,1.5,-2.25,2.57,-1.02,-0.99,-0.29
N#Cc1cccc(Nc2ncc(-c3ccccc3)o2)c1,-1.77,2.28,5.45,5.35,3.56,3.51,3.45,1.01,-0.7,2.15,5.14,2.3,2.59,-0.19,2.05,2.09,2.9,3.59,2.98,1.65
CC1(C)CC(n2cnc(-c3ccc(F)cc3)c2-c2ccnc(N)n2)CC(C)(C)N1,1.58,0.51,1.43,-2.57,1.06,-2.17,1.66,-1.42,-1.35,-0.2,-2.23,1.3,-0.87,0.38,-0.12,-1.07,0.2,-0.41,-1,-0.77
CS(=O)(=O)Nc1ccc(-c2cc(-c3ccccc3)cc(C(N)=O)c2N)cc1,-0.04,0,4.17,1.21,0.72,0.76,3.55,-2.25,-2.03,1.18,1.29,-0.17,1.14,11.5,17.2,1.51,1.89,0.77,5.17,-0.83
COc1cc(Nc2ncc(-c3ccccc3)o2)cc(OC)c1,-6.19,4.37,20.1,3.71,6.51,0.81,7.86,-1.03,0.87,3.66,4.79,4.48,7.93,3.35,5.26,0.1,1.99,3.52,5.17,1.76
CN1CCC(n2cnc(-c3ccc(F)cc3)c2-c2ccnc(NCCO)n2)CC1,-5.39,3.74,2.11,-6.22,4.95,3.29,6.89,0.96,0.09,7.33,8.66,2.1,3.08,0.6,6.58,0.99,11,4.45,5.89,3.52
